Structures can show the parent of a compound that is named as a salt.
test system: Vero E6 infected with SARS-CoV-2; assay: morphology score (similarity to uninfected cells); higher = more like uninfected cells; settings: 24 h

| Compound | morphology score |
| --- | --- |
| c1cnc(NCc2ccc(CNc3ncccn3)cc2)nc1 (10 µM) | 0.18 |
| C[C@H](N)Cc1c[nH]cn1 [alpha-methylhistamine-dihydrobromide-(S)-(+)] (10 µM) | 0.17 |
| O=c1[nH]ccc2cc(OC3CCNCC3)ccc12 (10 µM) | 0.27 |
| O=S(=O)(O)c1cc(I)c(O)c2ncccc12 [chiniofon] (10 µM) | 0.0464 |
| COc1cc(C(=O)NC2CCCNC2)cc(OC)c1OC (stereo not drawn) [troxipide] (10 µM) | -0.014 |
| CC(=O)Nc1ccc(O)cc1 [paracetamol] (10 µM) | -0.0685 |
| CC(C)(F)C[C@H](N[C@@H](c1ccc(-c2ccc(S(C)(=O)=O)cc2)cc1)C(F)(F)F)C(=O)NC1(C#N)CC1 [odanacatib] (10 µM) | 0.161 |
| CC1(C)CC(Oc2ccc(-c3ccc(-c4cn[nH]c4)cc3O)nn2)CC(C)(C)N1 (10 µM) | -0.373 |
| CCCCCCCCCCCCCCSCC(=O)O [tetradecylthioacetic-acid] (10 µM) | -0.0649 |
| C[C@H]1CC[C@H](n2c3cnccc3c3cnc(Nc4ccc5c(n4)CCN(C(=O)CO)C5)nc32)CC1 (10 µM) | 0.0031 |
| Cc1ccccc1NC(=N)Nc1ccccc1C [ditolylguanidine] (10 µM) | -0.286 |
| FC(F)(F)c1cc(NC(=S)Nc2ccc(Br)cc2-c2nnn[nH]2)cc(C(F)(F)F)c1 (10 µM) | 0.0928 |
| CCNC(=O)c1noc(-c2cc(C(C)C)c(O)cc2O)c1-c1ccc(CN2CCOCC2)cc1 (0.833333 µM) | 0.0632 |

test system: Vero E6 infected with SARS-CoV-2; assay: SARS-CoV-2 infection rate relative to infected DMSO; higher = more infection, active = 60 or less; settings: 24 h

| Compound | SARS-CoV-2 infection rate |
| --- | --- |
| O/N=C/c1cc[n+](COC[n+]2ccc(/C=N/O)cc2)cc1 [obidoxime] (10 µM) | 108% (inactive) |
| Cc1ccc(-c2nc3ccc(C)cn3c2CC(=O)N(C)C)cc1 (10 µM) | 98.5% (inactive) |
| COc1cc2c(cc1OC)CN(CCc1ccc(NC(=O)c3cc(OC)c(OC)cc3NC(=O)c3cnc4ccccc4c3)cc1)CC2 [tariquidar] (10 µM) | 108% (inactive) |
| CCCC(=O)Nc1cccc(NC(=O)c2ccccc2Br)c1 (10 µM) | 110% (inactive) |
| O=C(Nc1cnccc1Cl)N1CCN(Cc2ccc3c(c2)OC(F)(F)O3)CC1 (10 µM) | 106% (inactive) |
| N[C@@H]1[C@H]2CN(c3nc4c(cc3F)c(=O)c(C(=O)O)cn4-c3ccc(F)cc3F)C[C@@H]12 [trovafloxacin] (10 µM) | 108% (inactive) |
| CN1C(=O)C(Cc2c[nH]c3ccccc23)NC1=S (stereo not drawn) [necrostatin-1] (10 µM) | 93.5% (inactive) |
| O=C(NC[C@H](O)CO)c1ccncc1Nc1ccc(I)cc1F (0.833333 µM) | 114% (inactive) |
| CC(C)=CCC[C@](C)(O)[C@@H]1CC=C(C)CC1 [levomenol] (10 µM) | 104% (inactive) |
| CC(=O)[C@H]1CC[C@H]2[C@@H]3CCC4=CC(=O)CC[C@]4(C)[C@H]3CC[C@]12C [progesterone] (10 µM) | 96% (inactive) |
| CC(C)(C)C1CCc2c(sc(NC(=O)c3ccco3)c2C(=O)O)C1 (stereo not drawn) (0.833333 µM) | 106% (inactive) |
| COc1cc2c(NC3CCN(C(C)C)CC3)nc(N3CCC(F)(F)CC3)nc2cc1OCCCN1CCCC1 (10 µM) | 25.5% (active) |
| C[C@H](N/C(=N/C#N)Nc1cccc2ncccc12)c1ccccc1 (10 µM) | 98.5% (inactive) |
| O[C@@H]1CCCC[C@H]1N1CCC(c2ccccc2)CC1 (racemic) [vesamicol] (10 µM) | 98.5% (inactive) |
| COc1cc(/C=C/C(=O)CC(=O)/C=C/c2ccc(O)c(OC)c2)ccc1O [curcumin] (10 µM) | 61.5% (inactive) |
| O=C(O)c1ccc(-c2ccc3cc(O)c(C45CC6CC(CC(C6)C4)C5)cc3c2)cc1 (10 µM) | 106% (inactive) |
| C[N+](C)(C)CCCCCNCC12CC3CC(CC(C3)C1)C2 (10 µM) | 112% (inactive) |
| NC(=O)OCCCc1ccccc1 [phenprobamate] (10 µM) | 102% (inactive) |
| CC(C)Oc1ccc(Cc2ccc(NC3=NCCN3)cc2)cc1 (10 µM) | 100% (inactive) |
| Cc1cccc(/C=N/Nc2cc(N3CCOCC3)n3nc(-c4ccncc4)cc3n2)c1 (10 µM) | 50.5% (active) |

| Compound | SARS-CoV-2 infection rate |
| --- | --- |
| CCNC(=O)[C@H]1O[C@@H](n2cnc3c(N)ncnc32)[C@H](O)[C@@H]1O (10 µM) | 92% (inactive) |
| CC[N+](C)(CC)CCOC(=O)C(O)(c1ccccc1)C1CCCCC1 (stereo not drawn) [oxyphenonium] (10 µM) | 102% (inactive) |
| Cc1cccc(C)c1OCC(=O)N[C@@H](Cc1ccccc1)[C@@H](O)C[C@H](Cc1ccccc1)NC(=O)[C@H](C(C)C)N1CCCNC1=O [Lopinavir] (10 µM) | 82% (inactive) |
| NC(=O)c1cn(Cc2c(F)cccc2F)nn1 [rufinamide] (10 µM) | 102% (inactive) |
| O=C(NO)c1ccc(O)c(O)c1 [didox] (10 µM) | 96% (inactive) |
| C1COC(NC(C2CC2)C2CC2)=N1 [rilmenidine] (10 µM) | 99.5% (inactive) |
| CCn1cc(-c2ccnc3[nH]c(-c4cccc(CN(C)C)c4)cc23)c(-c2ccc(NC(=O)N(C)C)cc2)n1 (0.833333 µM) | 106% (inactive) |
| c1cnc(NCc2ccc(CNc3ncccn3)cc2)nc1 (10 µM) | 112% (inactive) |
| C[C@H](N)Cc1c[nH]cn1 [alpha-methylhistamine-dihydrobromide-(S)-(+)] (10 µM) | 99% (inactive) |
| O=c1[nH]ccc2cc(OC3CCNCC3)ccc12 (10 µM) | 110% (inactive) |
| O=S(=O)(O)c1cc(I)c(O)c2ncccc12 [chiniofon] (10 µM) | 102% (inactive) |
| COc1cc(C(=O)NC2CCCNC2)cc(OC)c1OC (stereo not drawn) [troxipide] (10 µM) | 120% (inactive) |
| CC(=O)Nc1ccc(O)cc1 [paracetamol] (10 µM) | 103% (inactive) |
| CC(C)(F)C[C@H](N[C@@H](c1ccc(-c2ccc(S(C)(=O)=O)cc2)cc1)C(F)(F)F)C(=O)NC1(C#N)CC1 [odanacatib] (10 µM) | 96.5% (inactive) |
| CC1(C)CC(Oc2ccc(-c3ccc(-c4cn[nH]c4)cc3O)nn2)CC(C)(C)N1 (10 µM) | 120% (inactive) |
| CCCCCCCCCCCCCCSCC(=O)O [tetradecylthioacetic-acid] (10 µM) | 112% (inactive) |
| C[C@H]1CC[C@H](n2c3cnccc3c3cnc(Nc4ccc5c(n4)CCN(C(=O)CO)C5)nc32)CC1 (10 µM) | 110% (inactive) |
| Cc1ccccc1NC(=N)Nc1ccccc1C [ditolylguanidine] (10 µM) | 117% (inactive) |
| FC(F)(F)c1cc(NC(=S)Nc2ccc(Br)cc2-c2nnn[nH]2)cc(C(F)(F)F)c1 (10 µM) | 98% (inactive) |
| CCNC(=O)c1noc(-c2cc(C(C)C)c(O)cc2O)c1-c1ccc(CN2CCOCC2)cc1 (0.833333 µM) | 94% (inactive) |

— the supplement of paper PMC13380429
